About 83,000 compounds went through this panel and 20% of them were active in at least one assay; those are over-represented in the sample as a whole.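 The endpoint reported here, percent growth, reads 100 for growth as untreated, 0 for no net growth and -100 for all cells dead.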 Unmarked numbers belong to inactive results. The source made the active and inactive calls. How the source made its calls: active means growth percent below 10; inactive means the rest.
Tests used:
Experiment in all cases: NCI-60 one-dose screen, 48 h (100 = growth as untreated, 0 = no growth, -100 = all killed)
Conditions in all cases: 10 µM unless noted
NCI-H23 lung = system: NCI-H23 lung
NCI-H226 lung = system: NCI-H226 lung
NCI-H322M lung = system: NCI-H322M lung
HOP-62 NSCLC = system: HOP-62 NSCLC
NCI-H460 lung = system: NCI-H460 lung
HOP-92 NSCLC = system: HOP-92 NSCLC
NCI-H522 lung = system: NCI-H522 lung
A549/ATCC NSCLC = system: A549/ATCC NSCLC
786-0 renal = system: 786-0 renal
COLO 205 colon = system: COLO 205 colon
DU-145 prostate = system: DU-145 prostate
K-562 leukemia = system: K-562 leukemia
MALME-3M melanoma = system: MALME-3M melanoma
MDA-MB-231 breast = system: MDA-MB-231 breast
RXF 393 renal = system: RXF 393 renal
SF-268 CNS = system: SF-268 CNS
SF-295 CNS = system: SF-295 CNS
SF-539 CNS = system: SF-539 CNS
UACC-257 melanoma = system: UACC-257 melanoma
M14 melanoma = system: M14 melanoma

| SMILES | growth (NCI-H23 lung) | growth (NCI-H226 lung) | growth (NCI-H322M lung) | growth (HOP-62 NSCLC) | growth (NCI-H460 lung) | growth (HOP-92 NSCLC) | growth (NCI-H522 lung) | growth (A549/ATCC NSCLC) | growth (786-0 renal) | growth (COLO 205 colon) | growth (DU-145 prostate) | growth (K-562 leukemia) | growth (MALME-3M melanoma) | growth (MDA-MB-231 breast) | growth (RXF 393 renal) | growth (SF-268 CNS) | growth (SF-295 CNS) | growth (SF-539 CNS) | growth (UACC-257 melanoma) | growth (M14 melanoma) |
| --- | --- | --- | --- | --- | --- | --- | --- | --- | --- | --- | --- | --- | --- | --- | --- | --- | --- | --- | --- | --- |
| Cc1ccc(C(=O)Nc2ccc(-n3ccnc3)c(C(F)(F)F)c2)cc1C#Cc1cnc2cccnn12 | 13.3% | -52.4% (active) | 44.5% | -20.3% (active) | 18.8% | -14.1% (active) | -20% (active) | 28.8% | 14% | 22.5% | 40.7% | 4.76% (active) | -14% (active) | -15.5% (active) | -20% (active) | 45.4% | 21.8% | -40.9% (active) | 8.92% (active) | 1.02% (active) |
| C=CCn1c(O)c(N=Nc2nc(-c3cc4ccccc4oc3=O)cs2)c2ccccc21 | 35.4% | 74.2% | 101% | 80.8% | 18.3% | 85% | 58.3% | 24.7% | 47.3% | 18.1% | 74.1% | 107% | 104% | -24.9% (active) | -4.94% (active) | 42.1% | 54.6% | 83.7% | 101% | 70.9% |
| COC(=O)c1c(C(=O)OC)c2c3ccccc3c3ccccc3n2c1C(=O)C(F)(F)F | 89.1% | 80% | 101% | 107% | 105% | 97.2% | 96.4% | 111% | 102% | 108% | 106% | 97.2% | 104% | 81.6% | 101% | 101% | 94.3% | 95.2% | 111% | 97% |
| Cc1oc(-c2ccccc2)nc1CN[C@@H]1C[C@@H]2C[C@H]([C@H]1C)C2(C)C | -30% (active) | -29.8% (active) | 57.9% | 75% | 4.28% (active) | -11.4% (active) | 30.8% | 50.9% | 21.8% | -69.3% (active) | 65.5% | 11.6% | -61.7% (active) | 35.2% | -78.7% (active) | 80.8% | 11% | 14.8% | 8.4% (active) | -63.1% (active) |
| Cc1ccc(C(=O)Nc2cc(-c3ccccc3)cc(C(F)(F)F)c2)cc1C#Cc1cnc2cccnn12 | 63.3% | 51.2% | 102% | 108% | 51.1% | 95.4% | 56.3% | 68.9% | 60% | 73.1% | 84.8% | 5.94% (active) | 39% | 57.3% | 73.7% | 91.9% | 68% | 63.8% | 65.8% | 36.8% |
| CN1CCN(C(=O)Oc2cc3c(c4ccccc24)[C@H](CCl)CN3C(=O)c2cc3cc(OCCCN4CCC4)ccc3[nH]2)[C@@H]2CSSC[C@H]21 | -72% (active) | -22.4% (active) | 2.48% (active) | -40.4% (active) | -35.7% (active) | -10% (active) | -51.7% (active) | -2.8% (active) | -89.1% (active) | -65.5% (active) | -31.6% (active) | -4.46% (active) | -55.1% (active) | -9.52% (active) | -71.1% (active) | -10.3% (active) | -7.45% (active) | -58.8% (active) | -21% (active) | -74.7% (active) |
| O=C(CSc1nc2sc3c(c2c(=O)n1-c1ccc(Cl)cc1)CCCC3)N/N=C/C=C/c1ccccc1 | -74.7% (active) | -36.1% (active) | 34.8% | -71.3% (active) | -16.9% (active) | 9.97% (active) | 2.3% (active) | -18.3% (active) | -45.2% (active) | -45.4% (active) | 26.7% | 19.4% | -97% (active) | -69.4% (active) | -67.1% (active) | 55.1% | 12% | -35.2% (active) | 1.05% (active) | -65.9% (active) |
| COc1cccc(/C=C/c2nc3ccccc3c(=O)n2CC(=O)Nc2ccccc2)c1 | 59.2% | 13.9% | 72.3% | 4.65% (active) | 51.4% | 19.5% | 53.3% | 16.9% | -8.65% (active) | 75.5% | 87.8% | 93% | 56.1% | -29% (active) | 0.184% (active) | 69.5% | 48.8% | 11.8% | 67.8% | 47.8% |
| COc1cc(/C=C/C(=O)c2cnn(-c3cc(=O)[nH]c4ccccc34)c2C)cc(OC)c1OC | 3.65% (active) | 21.9% | 12.8% | -1.9% (active) | 7.98% (active) | 23.3% | -18.1% (active) | 7.4% (active) | 18.2% | 4.15% (active) | 24.9% | 3.19% (active) | 38.2% | 5.84% (active) | -6.88% (active) | 32.2% | 14.5% | -48% (active) | 43.3% | 19.5% |
| S=C(NCCc1ccccc1)Nc1ccc(OCc2nc3ccc(Cl)cc3[nH]2)cc1 | 28.6% | 67.1% | 57.5% | 49.7% | 10.8% | 14.4% | -26.8% (active) | 51.2% | 29% | 43.6% | 37.3% | 10.1% | 56.5% | 9.6% (active) | -12.6% (active) | 52.8% | 60.4% | 17.8% | 74.1% | 46.7% |
| O=c1[nH]c2ccccc2cc1CSc1ccccc1Nc1nccc(-c2ccc3c(c2)OCO3)n1 | 85.5% | 49.7% | 87.7% | 40.6% | 76.7% | 71.7% | 34.8% | 82.4% | 64.7% | 84.9% | 85.1% | 87.6% | 80.2% | 85.4% | 81.5% | 63.2% | 75.3% | 63.9% | 94.4% | 89.3% |
| COc1ccc(-c2nc3ccccc3n2CC(=O)N=Nc2c(O)[nH]c3ccc(OC)cc23)cc1 | 89.7% | -18.8% (active) | 89.4% | 67.4% | 10.5% | -7.89% (active) | 47.8% | 37% | 42.4% | 36% | 3.7% (active) | 32.5% | 30.6% | 66.5% | 10.6% | 77.5% | 104% | -34.7% (active) | 60.8% | 64.5% |
| COc1cc(CNC(=O)C[C@H](C)CCC=C(C)C)ccc1OCc1cn(-c2cccc(C(F)(F)F)c2)nn1 | 79.4% | 72.3% | 90.1% | 88.8% | 14.6% | 86.1% | 83.1% | 42.6% | 93% | 74.2% | 101% | 59% | 80.8% | 87.2% | 88.3% | 83.9% | 72.9% | 16.3% | 104% | 92.1% |
| COc1ccc(N=Nc2c(N)nn3c(-c4cc5ccccc5oc4=O)ccnc23)cc1 | 36.6% | 3.29% (active) | 63.4% | 14.7% | 17.2% | 34.3% | 72.7% | 59.4% | 15.6% | 63.9% | 61.9% | 51.5% | 49.3% | -3.18% (active) | 10.1% | 57.8% | 34.5% | 15.2% | 88.4% | 59.5% |
| COc1cc(/C=N/NC(=O)c2ccc(OCc3nc4ccc(C)cc4[nH]3)cc2)cc(OC)c1OC | 22.3% | 43% | 66.2% | 62.5% | 33.6% | 96.5% | 28.1% | 28.4% | 41.2% | 8.02% (active) | 62.2% | 17.7% | 4.8% (active) | 87.8% | 39.6% | 78.7% | 40.4% | 49.2% | 11.3% | 33% |
| CC1=C(C(=O)Nc2ccccc2)C(c2cccc3ccccc23)n2c(nc3ccccc32)N1 (stereo not given) | 76.7% | -39.8% (active) | 44% | -61.9% (active) | 27.6% | 1.76% (active) | 63.6% | 28.2% | 6.29% (active) | 95.2% | 29% | 82.9% | 43.8% | 53.8% | 13.9% | 19.8% | 32.2% | 43.8% | 45.1% | 65.7% |

From PubChem BioAssay (NCI)
